Source: PubChem BioAssay AID504332 (National Center for Advancing Translational Sciences (NCATS), 2011)
The whole screen tested about 350,000 compounds, of which about 31,000 (8.9%) were called active. Roughly 15% stayed inconclusive and do not appear here. Calls follow the shape of the dose curve; as a rule, active = well fitted inhibition curve with a large enough effect; inconclusive = small, poorly fitted or top-dose-only effect; inactive = no such curve, though single readings can be large or run the other way. The entries come from a sample that favours actives as a whole. A call without a number means that no potency is given here.
Also: nearly all actives have a fitted effect of over 75% in size.
Potency is read from the fitted curve at half-maximal effect.

These compounds were tested against Histone-lysine N-methyltransferase EHMT2 (Homo sapiens) (UniProt Q96KQ7) (assay: qHTS Assay for Inhibitors of Histone Lysine Methyltransferase G9a). Details: G9a H3K9 monomethylation, AlphaScreen, 2 h; series mostly up to 59 µM.
Histone-lysine N-methyltransferase EHMT2 (Homo sapiens), sequence (Q96KQ7 913-1193 limits assumed): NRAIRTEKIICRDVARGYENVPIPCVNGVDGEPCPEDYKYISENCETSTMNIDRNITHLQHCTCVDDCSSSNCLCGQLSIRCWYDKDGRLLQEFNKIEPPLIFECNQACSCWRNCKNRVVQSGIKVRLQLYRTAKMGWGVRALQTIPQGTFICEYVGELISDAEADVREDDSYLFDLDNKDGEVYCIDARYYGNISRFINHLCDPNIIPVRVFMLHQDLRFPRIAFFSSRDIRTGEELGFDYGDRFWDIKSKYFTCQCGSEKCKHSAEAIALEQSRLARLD
Excerpt: Methylated lysines, on the N-terminal tails of histone proteins serve as epigenetic markers to recruit factors that can then modify local chromatin structure to lead to functional consequences. G9a and other members of the SUV39 family of the SET domain-containing superfamily of histone lysine methyltransferases (HMT) have been identified to specifically methylate Lys9 of histone H3 (H3K9). G9a catalyzes the mono- and di-methylation of H3K9 in mammalian euchromatic regions, where the resulting H3K9me2 is indicative of transcriptional repression. […] The inhibition of G9a will result in transcriptional activation and work synergistically with DNA methyltransferase and histone deacetylase inhibitors, to kill cancer cells. This qHTS assay for identification of G9a inhibitors is a chemiluminescence based AlphaScreen (PerkinElmer). Methylation of biotinylated-histone peptide is measured through specific antibody-based detection, in conjunction with streptavidin-coated donor and anti-IgG antibody-coated acceptor beads. The method is particularly well suited for detection of inhibitors acting by the desired histone peptide competitive mechanism and is applicable to testing other HMTs. Although AlphaScreen has significant advantages with its utility in a variety of epigenetic target assays, the primary screening data provided in this deposition should be used with caution due to the prevalence of screening artifacts. An AlphaScreen counterscreen is highly recommended to be run against any putative actives to eliminate non specific artifacts. Alternatively, one can use other AlphaScreen assays in PubChem to filter out promiscuous hits. Quinn et al. A chemiluminescence-based method for identification of histone lysine methyltransferase inhibitors. Mol Biosyst 6(5): 782-8. 2010. PMID: 20567762 [2] Baell,Holloway. New substructure filters for removal of pan assay interference compounds (PAINS) from screening libraries and for their exclusion in bioassays. J Med Chem. 53(7):2719-40. 2010. PMID: 20131845 NIH Molecular Libraries Probe Production Network [MLPCN] NIH Chemical Genomics Center [NCGC] Structural Genomics Consortium (SGC) NIH Grant: 5U54 MH084681-02
To each well of a 1,536w plate, 2ul of HMT enzyme (final 20nM) were added, using a nanoliter dispenser. The G9a- and GLP-inhibitor BIX-01294 (CID: 25150857) are used as an intraplate control, with a 16-point titration in duplicate. A Kalypsys pin-tool transferred 23nl of library compound solution in DMSO to each well. Following a 15 min incubation of enzyme with compounds at room temperature, 1ul mixture of b-H3K9 peptide substrate (final 500nM) and SAM cofactor (final 20uM) were added. Reactions were allowed to proceed at room temperature for 2 hours. Methylated b-H3K9 peptide product was detected with 0.5 ug/mL rabbit polyclonal anti-monomethyl histone H3K9 antibody (Abcam Inc., Cambridge, MA) and 20 ug/mL each streptavidin-coated donor and anti-rabbit IgG acceptor AlphaScreen beads. Antibody and beads were added in a 1ul dispense, for a final volume of 4ul, and plates were incubated, protected from the light, for 10 min at room temperature. Microplates were then read on an EnVision multilabel plate reader using the 1,536 plate HTS AlphaScreen aperture (excitation time 80 ms, measurement time 240 ms).
In the case of `COc1ccc(CNC(=O)c2cc3c(=O)[nH]c4ccccc4c3s2)cc1`, the Potency is reported as “inactive”. With `COc1ccc(C)cc1NC(=O)CCCN1C(=O)NC(C)(C)C1=O` the activity, negative = inhibition was 20.4% [at 2.33 µM] (inactive). For `COc1cccc(-c2nc(CS(=O)CC(=O)NCc3ccc(F)cc3)c(C)o2)c1` (stereo not given), the Potency was “inactive”. With `S=C(NN=C1CCN(Cc2ccccc2)CC1)NC1CCCCC1` the Potency was 50.1 µM (active). In the case of `CCOc1cc(C(=O)OCC(=O)Nc2cccc(C)c2)ccc1OCC(=O)N1CCOCC1`, the Potency is reported as “inactive”. For `CCCCc1nc2ccccc2c(=O)n1NC(=O)c1c(O)c2cccc3c2n(c1=O)CC3`, the Potency was “inactive”. For `CNCC(O)CN1CCN(c2ccccc2OC)CC1` (stereo not given), the Potency was 50.1 µM (active). For `Cc1ccc(C2=NN(C(=O)COc3ncnc4ccccc34)C(c3ccco3)C2)cc1` (stereo not given), the Potency was “inactive”. With `COC(=O)c1sc2ncccc2c1OCc1ccc(Cl)cc1Cl` the Potency was “inactive”. With `C/C(CC(=O)NCc1ccc(Cl)cc1)=N\NC(=O)COc1ccc(C)cc1Br` the Potency was “inactive”. `C=CCOc1ccc(/C=C/C(=O)OCC(=O)NCC2CCCO2)cc1` (stereo not given) was tested, and the activity, negative = inhibition was 6.35% [at 12.7 µM] (inactive). In the case of `Cc1ccc(-c2csc(NC(=O)Cc3cccs3)n2)cc1C`, the Potency is reported as “inactive”. In the case of `CCOc1ccc(CNC(=O)c2ccc3c(c2)nnn3C2CCCC2)cc1`, the Potency is reported as “inactive”. `CCOc1ccccc1C(=O)NCC(c1ccc(N(C)C)cc1)N1CCCC1` (stereo not given) was tested, and the activity, negative = inhibition was 2.29% [at 12.7 µM] (inactive). In the case of `O=C(Nc1cccnc1)c1cc(Cl)ccc1Cl`, the Potency is reported as “inactive”. In the case of `Cn1c(SCC(=O)N2CCCc3ccccc32)ncc(C(=O)Nc2ccc(F)cc2)c1=O`, the Potency is reported as “inactive”. `Cn1c(=O)n(C)c2cc(C(=O)Nc3ccc4c(c3)OCO4)ccc21` was tested, and the Potency was “inactive”. With `N#CCCN1CCN(S(=O)(=O)c2ccc(S(=O)(=O)N3CCCC3)cc2)CC1` the Potency was “inactive”. For `CCN(CC(=O)Nc1c(F)cccc1F)C(=O)c1ccc(Sc2nncn2C)c([N+](=O)[O-])c1`, the Potency was “inactive”. With `COc1cccc(CCNC(=O)COc2cccc3c2OC(C)(C)C3)c1` the Potency was “inactive”. `CC(=O)c1sc(N/N=C\c2ccc(C)cc2)nc1C` was tested, and the Potency was “inactive”. `COc1ccc(/C=C/C(=O)NC(=S)N2CCCC(C(N)=O)C2)cc1` (stereo not given) was tested, and the Potency was 79.4 µM (active). With `Cc1ccc(Cl)c(OCC(=O)NN2CCN(C)CC2)c1` the Potency was “inactive”. `COc1cc(NS(=O)(=O)c2ccc3c(c2)OCC(C(=O)N2CCCC2)O3)cc(OC)c1` (stereo not given) was tested, and the Potency was “inactive”. In the case of `CC(C)(C)NC(=O)CSc1nc(-c2ccc(F)cc2)cc(C(F)(F)F)n1`, the Potency is reported as “inactive”. With `O=C(N/N=C/c1cccc([N+](=O)[O-])c1)c1ccncc1` the Potency was “inactive”. `O=S(=O)(c1ccccc1)N1CN(Cc2ccc(F)cc2)c2nc3ccccc3nc21` was tested, and the Potency was “inactive”. For `CCOc1ccc2[nH]c(=O)c(CN(Cc3nnnn3Cc3ccccc3)CC3CCCO3)cc2c1` (stereo not given), the activity, negative = inhibition was -25.1% [at 102 µM] (inactive). For `O=C(/C=C/Sc1ncn[nH]1)c1ccc(Cl)cc1`, the Potency was 39.8 µM (active). In the case of `COc1cccc(Cn2c(SCc3ccc(C(=O)N4CCC(C)CC4)cc3)nc3ccncc32)c1`, the Potency is reported as 1.78 µM (active). `O=C(Nc1cccc([N+](=O)[O-])c1)Nn1cnnc1` was tested, and the Potency was “inactive”. In the case of `COc1ccc(Nc2nc(-c3ccccc3)cs2)cc1`, the Potency is reported as 12.6 µM (active). With `CCCN1CN=C(NS(=O)(=O)c2ccc(NC(C)=O)cc2)NC1` the Potency was “inactive”. In the case of `COc1ccccc1N=Cc1c(O)c2ccccc2oc1=O`, the Potency is reported as “inactive”. In the case of `C=CCOc1ccc(/C=C/C(=O)OC(C)C(=O)Nc2ccc(NC(C)=O)cc2)cc1` (stereo not given), the Potency is reported as “inactive”. In the case of `O=C(CN1CCOC1=O)N1CCCC(Nc2ccc(F)c(F)c2)C1` (stereo not given), the Potency is reported as “inactive”. `CN(C)S(=O)(=O)c1ccc(N2CCCC2)c(C(=O)Nc2ccc(Br)cc2F)c1` was tested, and the activity, negative = inhibition was 26.4% [at 2.33 µM] (inactive). For `O=c1oc(/C=C/c2ccccc2)nc2ccccc12`, the Potency was “inactive”. For `COc1ccc(C(C)(C)C)cc1NC(=O)CCN1C(=O)C2CCCCC2C1=O` (stereo not given), the activity, negative = inhibition was -24.5% [at 12.7 µM] (inactive). `COc1ccc(Cl)cc1C(=O)OCC(=O)NCc1cccs1` was tested, and the Potency was “inactive”. In the case of `CCc1nnc(SCC(=O)Nc2cc(OC)ccc2OC)nc1CC`, the Potency is reported as “inactive”. With `Cc1ccc(-c2noc(C3CCCN(C(=O)c4cccc(Cl)c4)C3)n2)o1` (stereo not given) the Potency was 39.8 µM (active). `N[C@@H](Cc1ccccc1)C(=O)N1CCOCC1` was tested, and the activity, negative = inhibition was 11.6% [at 2.33 µM] (inactive). With `CCc1cc(-c2nnc(SCC(=O)NC3CC3)n2C)cs1` the activity, negative = inhibition was 87.8% [at 102 µM] (inactive). `CN1CCN(c2ccc(NC(=O)c3ccccc3)cc2)CC1` was tested, and the Potency was “inactive”. `CN1CN(C)c2ccc([N+](=O)[O-])c3cccc1c23` was tested, and the Potency was 50.1 µM (active). With `COc1ccc(-n2c(-c3ccc(OC)c(OC)c3)n[nH]c2=S)cc1` the Potency was 5.62 µM (active). With `COc1ccc(OC)c(-n2cc3c(=O)n(C)c(=O)n(C)c3c2)c1` the Potency was 50.1 µM (active). `Cc1cccc(OCc2ccc(C(=O)Nc3ccc(F)cc3)cc2)c1` was tested, and the Potency was “inactive”. `COc1cc(OC)cc(C(=O)NCCc2csc3nc(-c4ccccc4F)nn23)c1` was tested, and the Potency was “inactive”. In the case of `Oc1cccc(/C=N/Nc2ccc(Cl)nn2)c1O`, the Potency is reported as “inactive”. In the case of `O=C(CCN1C(=O)/C(=C/c2cccs2)SC1=S)NNC(=O)c1cccc(O)c1`, the Potency is reported as “inactive”. `CCc1ccc(NC(=O)CN2C(=O)CCSc3ccc(S(=O)(=O)N4CCCC4)cc32)cc1` was tested, and the Potency was “inactive”. With `CC(C)c1c(O)nc(SCCOc2ccc(Cl)cc2)[nH]c1=O` the activity, negative = inhibition was 4.44% [at 102 µM] (inactive). In the case of `Cc1cccc(NC(=O)c2sc(-c3ccccc3)nc2-c2ccc([N+](=O)[O-])cc2)c1`, the Potency is reported as “inactive”. In the case of `Cc1cc2n(n1)C(c1cc(C(C)(C)C)c(O)cc1O)Nc1ccccc1-2` (stereo not given), the Potency is reported as “inactive”. With `O=C(CSc1nc2nccnc2c(=O)n1Cc1cccs1)Nc1ccccc1F` the Potency was “inactive”. With `COc1cccc(-c2nnc(SCC(=O)N3CCC(C)CC3)o2)c1` the Potency was “inactive”. In the case of `CC(C)(COC(=O)Nc1ccccc1)COC(=O)Nc1ccccc1`, the activity, negative = inhibition is reported as -24.1% [at 2.33 µM] (inactive). With `COc1ccc(CCn2c(=N)c(C(=O)NCC3CCCO3)cc3c(=O)n4cccc(C)c4nc32)cc1OC` (stereo not given) the Potency was “inactive”.
